Data: PubChem BioAssay AID1159580 (chemical genetic matrix, 2015)
Where “and” joins values, the source holds several entries; their conditions need not be identical. Equal entries are not always repeated. Screen size: about 5,500 compounds; about 2,000 (36%) were called active. Inconclusive results (about 18%) are left out. No stated cut-off is given here; in the data, active means normalized growth mostly below about 0.91 (no sharp cut-off); inconclusive means no clear call, values can overlap the other calls; inactive means mostly above about 0.92. The list shows a part of the results. A structure can be active in one record and inactive in another.

Assay: chemical genetic growth profiling, strain panel (AID 1159580);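 further: tested at 20 µM; growth read once vehicle control cultures reached saturation at 30 °C; 1 = growth at the plate median or of vehicle wells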
Details: S. cerevisiae deletion strains, growth OD

Measured: normalized growth

CSc1ccc2c(c1)N(CCC1CCCCN1C)c1ccccc1S2 (stereo not given)
0.0522 (active) and 0.997 (inactive): locus YHR030C, strain SLT2, stronger effect = lower value
inactive: locus YAL021C, strain ccr4, stronger effect = lower value 0.939 | locus YAL030W, strain snc1, stronger effect = lower value 0.985 | locus YAL040C, strain CLN3, stronger effect = lower value 1.07 | locus YBL061C, strain skt5, stronger effect = lower value 0.963 | locus YBR023C, strain chs3, stronger effect = lower value 0.923 | locus YBR171W, strain sec66, stronger effect = lower value 1.03 | locus YBR231C, strain swc5, stronger effect = lower value 0.94 | locus YCL011C, strain gbp2, stronger effect = lower value 0.94 | locus YCL016C, strain dcc1, stronger effect = lower value 0.951 | locus YCL061C, strain MRC1 (second series), stronger effect = lower value 0.991 | locus YCL069W, strain vba3, stronger effect = lower value 1.01 | locus YCR088W, strain abp1, stronger effect = lower value 1.01 | locus YDL005C, strain med2, stronger effect = lower value 1.05 | locus YDL040C, strain nat1, stronger effect = lower value 1.01 | locus YDL185W, strain tfp1, stronger effect = lower value 1.01 | locus YDR001C, strain nth1, stronger effect = lower value 1.02 | locus YDR150W, strain NUM1, stronger effect = lower value 0.972 | locus YDR159W, strain sac3, stronger effect = lower value 0.977 | locus YDR297W, strain sur2, stronger effect = lower value 0.962 | locus YDR334W, strain swr1, stronger effect = lower value 1.04 | locus YDR335W, strain msn5, stronger effect = lower value 0.967 | locus YDR363W, strain ESC2, stronger effect = lower value 0.894 | locus YDR392W, strain spt3, stronger effect = lower value 1.12 | locus YEL003W, strain gim4, stronger effect = lower value 0.971 | locus YEL037C, strain rad23, stronger effect = lower value 1.01 | locus YEL061C, strain CIN8 (second series), stronger effect = lower value 1.02 | locus YER002W, strain NOP16, stronger effect = lower value 1.01 | locus YER016W, strain bim1, stronger effect = lower value 0.992 | locus YER110C, stronger effect = lower value 0.916 | locus YER111C, strain swi4, stronger effect = lower value 1.01 | locus YER155C, strain BEM2 (second series), stronger effect = lower value 1.05 | locus YGL078C, strain dbp3, stronger effect = lower value 1.01 | locus YGL167C, strain pmr1, stronger effect = lower value 1.01 | locus YGL173C, strain kem1, stronger effect = lower value 0.966 | locus YGL227W, strain vid30, stronger effect = lower value 1.04 | locus YGL240W, strain doc1, stronger effect = lower value 0.955 | locus YGL253W, strain hxk2, stronger effect = lower value 0.948 | locus YHR013C, strain ard1, stronger effect = lower value 1.01 | locus YHR079C, strain IRE1, stronger effect = lower value 0.979 | locus YHR142W, strain chs7, stronger effect = lower value 0.962 | locus YIL125W, strain kgd1, stronger effect = lower value 1.01 | locus YJL092W, strain hpr5, stronger effect = lower value 0.994 | locus YJL115W, strain asf1, stronger effect = lower value 1.01 | locus YJL129C, strain trk1, stronger effect = lower value 1.07 | locus YJL154C, strain vps35, stronger effect = lower value 1.03 | locus YJL164C, strain tpk1, stronger effect = lower value 0.977 | locus YJL166W, strain qcr8, stronger effect = lower value 0.97 | locus YJL187C, strain SWE1, stronger effect = lower value 0.939 | locus YJR066W, strain TOR1, stronger effect = lower value 0.937
active: locus YAL013W, strain DEP1, stronger effect = lower value 0.161 and 0.864 | locus YAL026C, strain drs2, stronger effect = lower value 0.23 | locus YBR009C, strain hhf1, stronger effect = lower value 0.877 | locus YBR021W, strain FUR4, stronger effect = lower value 0.195 | locus YBR229C, strain ROT2, stronger effect = lower value 0.451 | locus YBR279W, strain paf1, stronger effect = lower value 0.924 | locus YCL029C, strain bik1, stronger effect = lower value 0.169 | locus YDL035C, strain GPR1, stronger effect = lower value 0.0738 | locus YDL074C, strain BRE1, stronger effect = lower value 0.0864 | locus YDL101C, strain DUN1, stronger effect = lower value 0.0947 | locus YDL134C, strain PPH21, stronger effect = lower value 0.0681 | locus YDL192W, strain arf1, stronger effect = lower value 0.0652 | locus YDR069C, strain doa4, stronger effect = lower value 0.891 | locus YDR101C, strain arx1, stronger effect = lower value 0.419 | locus YDR137W, strain rgp1, stronger effect = lower value 1.35 [resistant] | locus YDR162C, strain NBP2, stronger effect = lower value 0.0524 | locus YDR195W, strain ref2 1.37 [resistant] | locus YDR318W, strain mcm21, stronger effect = lower value 0.116 | locus YDR388W, stronger effect = lower value 0.0641 | locus YDR502C, strain sam2, stronger effect = lower value 0.123 | locus YEL061C, strain CIN8, stronger effect = lower value 0.196 | locus YER015W, strain faa2, stronger effect = lower value 0.842 | locus YER155C, strain BEM2, stronger effect = lower value 0.789 | locus YER167W, strain BCK2, stronger effect = lower value 0.118 | locus YFR010W, strain ubp6, stronger effect = lower value 0.781 | locus YGL086W, strain mad1, stronger effect = lower value 0.0828 | locus YGL248W, strain PDE1, stronger effect = lower value 0.0643 | locus YGR135W, strain pre9, stronger effect = lower value 0.189 | locus YGR229C, strain SMI1, stronger effect = lower value 0.06 | locus YGR252W, strain gcn5, stronger effect = lower value 0.161 | locus YHR027C, strain rpn1, stronger effect = lower value 0.844 | locus YHR079C, strain IRE1 (second series), stronger effect = lower value 0.374 | locus YHR094C, strain hxt1, stronger effect = lower value 0.304 | locus YHR129C, strain ARP1, stronger effect = lower value 0.0924 | locus YHR200W, strain rpn10, stronger effect = lower value 0.26 | locus YIL066C, strain RNR3, stronger effect = lower value 0.0646 | locus YIL073C, strain SPO22, stronger effect = lower value 0.0996 | locus YIR030C, strain dcg1, stronger effect = lower value 0.227 | locus YJL095W, strain BCK1 (second series), stronger effect = lower value 0.894 | locus YJL134W, strain LCB3, stronger effect = lower value 0.9 | locus YJL168C, strain set2, stronger effect = lower value 0.098 | locus YJL187C, strain SWE1 (second series), stronger effect = lower value 0.0709 | locus YJR043C, strain POL32, stronger effect = lower value 0.0862
0.0681 (active) and 0.997 (inactive): locus YJL095W, strain BCK1, stronger effect = lower value
0.194 (active) and 1.01 (inactive): locus YGR078C, strain PAC10, stronger effect = lower value
